Experimental data as given in PMC7862700, “An all-to-all approach to the identification of sequence-specific readers for epigenetic DNA modifications on cytosine”.

Columns and labels:
Assay in all cases: DAPPL (digital affinity profiling via proximity ligation, sequencing); 10 mM Tris-HCl pH 7.5, 50 mM NaCl, 1 mM DTT, 4% glycerol, room temperature, 30 min; GST-TFs on glutathione beads, 16-mer random dsDNA library, 0.1% formaldehyde crosslink after washing; high values mean tight binding
FEV = target: T1, FEV (Homo sapiens, UniProt Q99581 1-238); settings: protein: recombinant; tags: N-terminal GST; dsDNA, one strand shown
T1 sequence: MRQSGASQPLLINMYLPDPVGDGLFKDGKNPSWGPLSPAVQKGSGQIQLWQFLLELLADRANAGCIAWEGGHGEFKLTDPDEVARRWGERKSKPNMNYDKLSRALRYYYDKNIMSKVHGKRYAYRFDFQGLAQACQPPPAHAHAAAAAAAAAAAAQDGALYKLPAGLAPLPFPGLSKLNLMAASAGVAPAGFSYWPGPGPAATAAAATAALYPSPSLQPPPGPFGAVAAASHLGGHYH
Outline: (§1)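 Yeast served to express human transcription factors as GST fusions, which were then captured on glutathione beads and labelled with DNA barcodes. Pooled with a tag-only sample, they were incubated with 200 nmole of a 16-mer random double-stranded DNA library for 30 min at room temperature in Tris/NaCl/DTT/glycerol buffer, washed, crosslinked with 0.1% formaldehyde, ligated by proximity, amplified by PCR and sequenced. Dividing each hexamer's read frequency for a factor by its frequency for the tag-only sample gives the binding signal.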

ETV5 = ETV5 (Homo sapiens, UniProt P41161 1-510); settings: protein: recombinant; tags: N-terminal GST; dsDNA, one strand shown
Outline: as §1

HSF1 = HSF1 (Homo sapiens, UniProt Q00613 1-529); settings: protein: recombinant; tags: N-terminal GST; chain copies: 3; dsDNA, one strand shown
Outline: as §1

SPIC = target: T2, SPIC (Homo sapiens, UniProt Q8N5J4 1-248); settings: protein: recombinant; tags: N-terminal GST; dsDNA, one strand shown
T2 sequence: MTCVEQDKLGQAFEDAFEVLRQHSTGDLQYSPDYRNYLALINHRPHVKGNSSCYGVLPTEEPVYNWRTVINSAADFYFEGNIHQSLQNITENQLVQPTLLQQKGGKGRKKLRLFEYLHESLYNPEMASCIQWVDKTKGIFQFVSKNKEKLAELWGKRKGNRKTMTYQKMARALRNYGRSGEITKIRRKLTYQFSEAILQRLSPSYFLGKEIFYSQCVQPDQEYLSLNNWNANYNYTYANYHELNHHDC
Outline: as §1

ELF4 = ELF4 (Homo sapiens, UniProt Q99607 1-663); settings: protein: recombinant; tags: N-terminal GST; dsDNA, one strand shown
Outline: as §1

ELK4 = target: T3, ELK4 (Homo sapiens, UniProt P28324-2 1-405); settings: protein: recombinant; tags: N-terminal GST; dsDNA, one strand shown
T3 sequence: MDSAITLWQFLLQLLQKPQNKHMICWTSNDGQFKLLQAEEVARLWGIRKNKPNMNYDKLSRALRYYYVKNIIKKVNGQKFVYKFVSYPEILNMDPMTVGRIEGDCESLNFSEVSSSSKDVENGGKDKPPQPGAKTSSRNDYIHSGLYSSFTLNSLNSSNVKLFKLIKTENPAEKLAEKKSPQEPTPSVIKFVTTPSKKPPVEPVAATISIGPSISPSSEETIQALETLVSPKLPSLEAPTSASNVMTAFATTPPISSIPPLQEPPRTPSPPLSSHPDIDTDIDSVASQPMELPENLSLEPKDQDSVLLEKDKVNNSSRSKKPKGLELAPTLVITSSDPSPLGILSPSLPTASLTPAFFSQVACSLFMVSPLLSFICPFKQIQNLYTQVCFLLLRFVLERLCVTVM
Outline: as §1

ETV2 = target: T4, ETV2 (Homo sapiens, UniProt O00321 1-342); settings: protein: recombinant; tags: N-terminal GST; dsDNA, one strand shown
T4 sequence: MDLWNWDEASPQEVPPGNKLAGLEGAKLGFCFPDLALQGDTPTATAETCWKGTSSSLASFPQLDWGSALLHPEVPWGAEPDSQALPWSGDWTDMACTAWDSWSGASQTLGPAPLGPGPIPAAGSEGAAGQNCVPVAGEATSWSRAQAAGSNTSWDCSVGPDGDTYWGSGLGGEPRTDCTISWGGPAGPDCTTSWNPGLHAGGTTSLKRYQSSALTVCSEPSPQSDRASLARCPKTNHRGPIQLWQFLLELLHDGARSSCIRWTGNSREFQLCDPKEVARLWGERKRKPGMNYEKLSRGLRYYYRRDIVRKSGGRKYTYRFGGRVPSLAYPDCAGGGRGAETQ
Outline: as §1

ELF3 = target: T5, ELF3 (Homo sapiens, UniProt P78545 1-371); settings: protein: recombinant; tags: N-terminal GST; dsDNA, one strand shown
T5 sequence: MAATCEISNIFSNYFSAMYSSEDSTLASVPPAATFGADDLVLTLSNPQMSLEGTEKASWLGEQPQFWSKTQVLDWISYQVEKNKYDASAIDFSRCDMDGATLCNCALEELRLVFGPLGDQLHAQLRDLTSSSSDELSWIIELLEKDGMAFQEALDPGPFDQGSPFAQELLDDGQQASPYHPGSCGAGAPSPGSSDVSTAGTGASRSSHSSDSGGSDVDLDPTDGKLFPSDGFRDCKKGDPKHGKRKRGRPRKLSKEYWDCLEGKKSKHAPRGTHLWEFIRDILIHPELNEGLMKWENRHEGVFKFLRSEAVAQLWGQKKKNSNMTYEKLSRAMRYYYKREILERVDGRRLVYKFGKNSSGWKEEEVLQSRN
Outline: as §1

ETV1 = ETV1 (Homo sapiens, UniProt P50549 1-477); settings: protein: recombinant; tags: N-terminal GST; dsDNA, one strand shown
Outline: as §1

ERF = target: T6, ERF (Homo sapiens, UniProt P50548 1-548); settings: protein: recombinant; tags: N-terminal GST; dsDNA, one strand shown
T6 sequence: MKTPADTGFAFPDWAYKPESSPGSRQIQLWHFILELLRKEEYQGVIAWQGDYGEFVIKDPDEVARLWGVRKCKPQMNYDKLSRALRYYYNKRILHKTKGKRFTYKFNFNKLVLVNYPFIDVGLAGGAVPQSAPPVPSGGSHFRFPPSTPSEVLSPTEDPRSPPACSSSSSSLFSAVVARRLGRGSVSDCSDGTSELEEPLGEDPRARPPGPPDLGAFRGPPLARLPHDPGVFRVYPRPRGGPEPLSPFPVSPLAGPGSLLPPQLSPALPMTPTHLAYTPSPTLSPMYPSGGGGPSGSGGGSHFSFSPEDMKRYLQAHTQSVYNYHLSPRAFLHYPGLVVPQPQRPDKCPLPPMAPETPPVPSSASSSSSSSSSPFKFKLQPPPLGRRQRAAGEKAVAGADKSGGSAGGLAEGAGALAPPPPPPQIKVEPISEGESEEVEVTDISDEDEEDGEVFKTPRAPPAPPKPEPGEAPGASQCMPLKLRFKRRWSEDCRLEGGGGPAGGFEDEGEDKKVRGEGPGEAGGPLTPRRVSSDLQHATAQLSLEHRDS
Outline: as §1

ETV3L = target: T7, ETV3L (Homo sapiens, UniProt Q6ZN32 1-361); settings: protein: recombinant; tags: N-terminal GST; dsDNA, one strand shown
T7 sequence: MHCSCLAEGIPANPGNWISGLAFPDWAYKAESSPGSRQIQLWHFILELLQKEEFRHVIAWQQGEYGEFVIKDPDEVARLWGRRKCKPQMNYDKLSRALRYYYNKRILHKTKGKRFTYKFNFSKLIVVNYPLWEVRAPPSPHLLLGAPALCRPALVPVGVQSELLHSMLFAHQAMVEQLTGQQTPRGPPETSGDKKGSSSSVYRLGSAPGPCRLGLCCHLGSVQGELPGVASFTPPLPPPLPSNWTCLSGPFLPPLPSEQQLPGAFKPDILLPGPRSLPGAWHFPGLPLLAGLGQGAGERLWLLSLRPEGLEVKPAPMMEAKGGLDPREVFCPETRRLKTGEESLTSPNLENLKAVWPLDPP
Outline: as §1

ETS2 = target: T8, ETS2 (Homo sapiens, UniProt P15036 1-469); settings: protein: recombinant; tags: N-terminal GST; dsDNA, one strand shown
T8 sequence: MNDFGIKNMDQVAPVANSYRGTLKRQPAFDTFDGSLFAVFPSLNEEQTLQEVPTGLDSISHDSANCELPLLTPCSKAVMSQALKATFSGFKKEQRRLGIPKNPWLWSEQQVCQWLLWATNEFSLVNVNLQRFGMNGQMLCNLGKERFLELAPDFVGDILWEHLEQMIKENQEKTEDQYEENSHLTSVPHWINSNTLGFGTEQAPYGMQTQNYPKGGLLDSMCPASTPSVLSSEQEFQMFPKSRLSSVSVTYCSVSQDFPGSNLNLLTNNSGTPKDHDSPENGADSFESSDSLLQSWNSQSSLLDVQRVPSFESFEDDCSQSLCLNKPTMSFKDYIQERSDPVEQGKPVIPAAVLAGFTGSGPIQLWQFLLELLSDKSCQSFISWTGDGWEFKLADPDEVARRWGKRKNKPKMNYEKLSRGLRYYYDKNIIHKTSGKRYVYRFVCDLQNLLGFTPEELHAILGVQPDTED
Outline: as §1

SPDEF = target: T9, SPDEF (Homo sapiens, UniProt O95238 1-335); settings: protein: recombinant; tags: N-terminal GST; dsDNA, one strand shown
T9 sequence: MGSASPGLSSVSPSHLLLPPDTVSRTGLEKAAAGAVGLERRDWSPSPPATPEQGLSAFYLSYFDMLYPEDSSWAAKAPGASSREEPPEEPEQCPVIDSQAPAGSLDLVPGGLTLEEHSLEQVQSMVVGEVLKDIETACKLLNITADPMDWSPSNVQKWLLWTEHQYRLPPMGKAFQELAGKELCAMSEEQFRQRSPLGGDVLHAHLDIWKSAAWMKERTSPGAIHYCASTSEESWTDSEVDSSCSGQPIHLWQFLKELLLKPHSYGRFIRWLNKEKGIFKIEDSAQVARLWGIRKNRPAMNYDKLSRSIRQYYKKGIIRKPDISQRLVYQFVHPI
Outline: as §1

ETV7 = target: T10, ETV7 (Homo sapiens, UniProt Q9Y603 1-341); settings: protein: recombinant; tags: N-terminal GST; dsDNA, one strand shown
T10 sequence: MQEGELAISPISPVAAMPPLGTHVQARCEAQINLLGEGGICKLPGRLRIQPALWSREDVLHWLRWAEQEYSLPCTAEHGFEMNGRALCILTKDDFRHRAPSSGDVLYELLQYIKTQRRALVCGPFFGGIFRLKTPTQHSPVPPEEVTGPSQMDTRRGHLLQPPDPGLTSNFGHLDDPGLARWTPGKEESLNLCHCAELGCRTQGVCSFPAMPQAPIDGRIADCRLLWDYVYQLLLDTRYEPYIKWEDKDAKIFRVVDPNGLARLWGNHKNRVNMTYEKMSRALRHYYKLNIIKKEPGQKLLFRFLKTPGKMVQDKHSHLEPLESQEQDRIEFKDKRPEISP
Outline: as §1

ELF5 = target: T11, ELF5 (Homo sapiens, UniProt Q9UKW6-2 1-255); settings: protein: recombinant; tags: N-terminal GST; dsDNA, one strand shown
T11 sequence: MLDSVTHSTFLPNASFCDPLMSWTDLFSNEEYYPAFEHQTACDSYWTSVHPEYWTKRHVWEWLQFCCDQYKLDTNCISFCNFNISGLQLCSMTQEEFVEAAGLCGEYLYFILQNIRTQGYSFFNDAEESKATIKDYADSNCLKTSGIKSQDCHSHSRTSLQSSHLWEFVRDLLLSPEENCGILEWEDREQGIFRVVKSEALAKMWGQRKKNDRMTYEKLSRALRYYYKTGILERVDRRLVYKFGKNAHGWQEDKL
Outline: as §1

ETV3 = target: T12, ETV3 (Homo sapiens, UniProt P41162-2 1-143); settings: protein: recombinant; tags: N-terminal GST; dsDNA, one strand shown
T12 sequence: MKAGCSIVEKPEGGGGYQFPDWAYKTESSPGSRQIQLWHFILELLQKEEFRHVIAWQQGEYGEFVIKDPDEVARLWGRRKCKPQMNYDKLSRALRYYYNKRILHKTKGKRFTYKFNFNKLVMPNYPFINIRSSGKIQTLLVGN
Outline: as §1

ETV6 = ETV6 (Homo sapiens, UniProt P41212 1-452); settings: protein: recombinant; tags: N-terminal GST; dsDNA, one strand shown
Outline: as §1

Sequence of ETV6 (P41212 whole entry): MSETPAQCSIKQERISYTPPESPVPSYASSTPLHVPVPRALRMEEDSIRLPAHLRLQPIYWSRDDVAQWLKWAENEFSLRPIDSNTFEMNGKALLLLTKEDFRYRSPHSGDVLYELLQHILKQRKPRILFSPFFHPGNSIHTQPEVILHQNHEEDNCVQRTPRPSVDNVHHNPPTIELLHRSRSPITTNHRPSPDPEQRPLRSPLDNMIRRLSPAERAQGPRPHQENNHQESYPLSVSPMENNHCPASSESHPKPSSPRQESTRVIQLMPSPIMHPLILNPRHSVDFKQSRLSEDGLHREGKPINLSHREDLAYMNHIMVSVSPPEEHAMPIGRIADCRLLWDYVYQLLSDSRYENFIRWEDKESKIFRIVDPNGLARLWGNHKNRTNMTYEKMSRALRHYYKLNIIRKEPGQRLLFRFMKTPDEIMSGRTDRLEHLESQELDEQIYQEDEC
Sequence of ETV5 (P41161 whole entry): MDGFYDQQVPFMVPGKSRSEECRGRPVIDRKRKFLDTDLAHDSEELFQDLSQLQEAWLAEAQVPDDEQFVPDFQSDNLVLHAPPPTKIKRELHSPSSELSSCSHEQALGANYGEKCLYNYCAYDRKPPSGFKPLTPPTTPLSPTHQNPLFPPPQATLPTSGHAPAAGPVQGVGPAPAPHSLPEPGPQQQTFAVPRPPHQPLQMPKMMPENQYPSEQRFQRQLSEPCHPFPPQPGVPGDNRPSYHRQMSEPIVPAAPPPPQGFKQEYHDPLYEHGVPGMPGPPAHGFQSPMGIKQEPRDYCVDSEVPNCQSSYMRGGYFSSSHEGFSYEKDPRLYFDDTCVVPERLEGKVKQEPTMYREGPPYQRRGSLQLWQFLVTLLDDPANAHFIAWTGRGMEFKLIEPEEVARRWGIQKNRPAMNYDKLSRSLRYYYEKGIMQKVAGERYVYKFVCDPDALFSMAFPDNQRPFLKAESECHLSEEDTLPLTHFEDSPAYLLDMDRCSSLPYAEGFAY
Sequence of HSF1 (Q00613 whole entry): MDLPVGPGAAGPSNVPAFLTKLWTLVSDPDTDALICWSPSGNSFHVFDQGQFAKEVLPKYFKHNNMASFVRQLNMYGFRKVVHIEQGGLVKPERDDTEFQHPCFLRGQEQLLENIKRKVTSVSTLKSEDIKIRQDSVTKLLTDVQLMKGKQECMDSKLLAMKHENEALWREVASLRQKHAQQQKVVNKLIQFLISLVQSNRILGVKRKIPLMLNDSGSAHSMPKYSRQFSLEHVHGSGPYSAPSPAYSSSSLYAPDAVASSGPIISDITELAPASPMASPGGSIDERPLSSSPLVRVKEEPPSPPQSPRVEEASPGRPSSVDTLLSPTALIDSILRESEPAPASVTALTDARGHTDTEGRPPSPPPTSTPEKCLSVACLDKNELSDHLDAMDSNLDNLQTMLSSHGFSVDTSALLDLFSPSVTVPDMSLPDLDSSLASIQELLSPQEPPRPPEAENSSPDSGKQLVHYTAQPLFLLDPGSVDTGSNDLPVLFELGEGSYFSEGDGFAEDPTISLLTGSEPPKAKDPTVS
Sequence of ELF4 (Q99607 whole entry): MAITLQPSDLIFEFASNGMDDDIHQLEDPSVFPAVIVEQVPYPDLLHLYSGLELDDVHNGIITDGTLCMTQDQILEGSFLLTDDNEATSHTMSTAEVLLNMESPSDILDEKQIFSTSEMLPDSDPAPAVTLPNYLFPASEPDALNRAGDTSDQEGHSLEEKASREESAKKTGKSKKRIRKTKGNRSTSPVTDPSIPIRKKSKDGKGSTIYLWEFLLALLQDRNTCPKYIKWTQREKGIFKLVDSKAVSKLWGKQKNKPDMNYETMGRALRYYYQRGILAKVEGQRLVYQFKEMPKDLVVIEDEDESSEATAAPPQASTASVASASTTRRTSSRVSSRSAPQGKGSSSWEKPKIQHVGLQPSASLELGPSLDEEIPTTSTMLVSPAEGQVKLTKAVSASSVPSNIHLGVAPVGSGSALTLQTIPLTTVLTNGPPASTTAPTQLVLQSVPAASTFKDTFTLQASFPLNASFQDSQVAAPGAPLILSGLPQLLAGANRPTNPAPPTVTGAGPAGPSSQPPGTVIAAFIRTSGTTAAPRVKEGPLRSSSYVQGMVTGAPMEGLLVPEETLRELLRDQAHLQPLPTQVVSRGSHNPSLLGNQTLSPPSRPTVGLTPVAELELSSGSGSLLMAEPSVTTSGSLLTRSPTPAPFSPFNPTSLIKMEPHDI
Sequence of ETV1 (P50549 whole entry): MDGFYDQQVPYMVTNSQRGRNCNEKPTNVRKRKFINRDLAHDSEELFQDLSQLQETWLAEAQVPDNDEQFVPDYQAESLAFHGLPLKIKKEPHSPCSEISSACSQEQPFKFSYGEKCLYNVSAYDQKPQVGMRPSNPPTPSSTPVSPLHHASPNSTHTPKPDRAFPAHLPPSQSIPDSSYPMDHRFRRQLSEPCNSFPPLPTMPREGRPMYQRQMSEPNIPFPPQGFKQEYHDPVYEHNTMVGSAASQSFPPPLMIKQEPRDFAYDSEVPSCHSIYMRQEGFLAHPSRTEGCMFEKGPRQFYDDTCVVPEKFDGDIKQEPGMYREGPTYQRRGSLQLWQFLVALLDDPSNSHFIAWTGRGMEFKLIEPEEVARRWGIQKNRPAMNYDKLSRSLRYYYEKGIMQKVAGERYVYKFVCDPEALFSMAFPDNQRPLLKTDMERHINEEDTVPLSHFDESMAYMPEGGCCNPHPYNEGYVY

CGCTCC
binding signal (FEV): 1.34 fold enrichment (6-mer frequency, TF over GST control)
binding signal (ETV5): 1.31 fold enrichment (6-mer frequency, TF over GST control)
binding signal (HSF1): 1.09 fold enrichment (6-mer frequency, TF over GST control)
binding signal (SPIC): 1.33 fold enrichment (6-mer frequency, TF over GST control)
binding signal (ELF4): 1.38 fold enrichment (6-mer frequency, TF over GST control)
binding signal (ELK4): 1.41 fold enrichment (6-mer frequency, TF over GST control)
binding signal (ETV2): 1.36 fold enrichment (6-mer frequency, TF over GST control)
binding signal (ELF3): 1.3 fold enrichment (6-mer frequency, TF over GST control)
binding signal (ETV1): 1.26 fold enrichment (6-mer frequency, TF over GST control)
binding signal (ERF): 1.31 fold enrichment (6-mer frequency, TF over GST control)
binding signal (ETV3L): 1.4 fold enrichment (6-mer frequency, TF over GST control)
binding signal (ETS2): 1.39 fold enrichment (6-mer frequency, TF over GST control)
binding signal (SPDEF): 1.22 fold enrichment (6-mer frequency, TF over GST control)
binding signal (ETV7): 1.18 fold enrichment (6-mer frequency, TF over GST control)
binding signal (ELF5): 1.23 fold enrichment (6-mer frequency, TF over GST control)
binding signal (ETV3): 1.19 fold enrichment (6-mer frequency, TF over GST control)
binding signal (ETV6): 1.11 fold enrichment (6-mer frequency, TF over GST control)
